For orientation: viability means a read-out of living cells in per cent, often relative to untreated cells.

These results are taken from PubChem BioAssay (NCATS).

The nature of assay [1]: Quantitative High-Throughput drug screen in 47 multiple myeloma cell lines against the NCATS MIPE library collection: LP1_DSMZ cell viability assay (AID 1918982). Also: nearly all actives have a fitted effect of over 35% in size. The method in brief: (§1)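 500 cells/well; MIPE 4.0 drugs pin-transferred; 48 h, 37C, 5% CO2. CellTiter-Glo, 5 min RT, luminescence. Controls: DMSO 100%, media 0%.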
Assay [2] in a line: Quantitative High-Throughput drug screen in 47 multiple myeloma cell lines against the NCATS MIPE library collection: L363_DSMZ cell viability assay (AID 1918984). Also: nearly all actives have a fitted effect of over 40% in size. Put shortly:
as §1

Assay [3] in a line: Quantitative High-Throughput drug screen in 47 multiple myeloma cell lines against the NCATS MIPE library collection: OCIMY7_PLB cell viability assay (AID 1918987). Also: nearly all actives have a fitted effect of over 65% in size. The conditions noted are these: OCI-MY7 myeloma viability, CellTiter-Glo ATP, 48 h; viability (% of DMSO): at 45.8 µM (top of the series). The method in brief:
as §1
(In general: Cellular ATP, detected with luciferase, serves as a proxy for viable cell number.)

The nature of assay [4]: Quantitative High-Throughput drug screen in 47 multiple myeloma cell lines against the NCATS MIPE library collection: OCIMY5_PLB cell viability assay (AID 1918988). Also: nearly all actives have a fitted effect of over 65% in size. The method in brief:
as §1

The nature of assay [5]: Quantitative High-Throughput drug screen in 47 multiple myeloma cell lines against the NCATS MIPE library collection: OPM1_PLB cell viability assay (AID 1918989). Also: nearly all actives have a fitted effect of over 40% in size. The method in brief: as §1
A short description of assay [6]: Quantitative High-Throughput drug screen in 47 multiple myeloma cell lines against the NCATS MIPE library collection: KMS28PE_JCRB cell viability assay (AID 1918983). Also: nearly all actives have a fitted effect of over 35% in size. The method in brief: as §1
The nature of assay [7]: Quantitative High-Throughput drug screen in 47 multiple myeloma cell lines against the NCATS MIPE library collection: SKMM1_PLB cell viability assay (AID 1919863). Also: nearly all actives have a fitted effect of over 35% in size. As to conditions: SKMM1 myeloma viability, CellTiter-Glo ATP, 48 h; viability: hits give low values. Put shortly: as §1
Assay [8] in a line: Quantitative High-Throughput drug screen in 47 multiple myeloma cell lines against the NCATS MIPE library collection: KMS34_JCRB cell viability assay (AID 1918985). Also: nearly all actives have a fitted effect of over 40% in size. Put shortly:
as §1

Records with an inconclusive call do not appear. A number with no mark means an inactive call. Active and inactive are the calls of the source. Calls follow the shape of the dose curve; as a rule, active = well fitted cell-killing curve with a large enough effect; inconclusive = small, poorly fitted or top-dose-only effect, or effect the other way; inactive = no such curve, though single readings can be large or run the other way.
Potency is read from the fitted curve at half-maximal effect.

Regarding `CCCCOc1ccc(C(=O)Nc2ccc(F)cc2F)cc1`, the Potency result in assay [1], in assay [2], in assay [4] and in assay [5] was “inactive” throughout. In addition, the Potency in assay [3] is 0.105 µM (active).
Regarding `C[C@]12C=CC(=O)N[C@@H]1CC[C@H]1[C@H]3CC[C@@H](C(=O)Nc4cc(C(F)(F)F)ccc4C(F)(F)F)[C@@]3(C)CC[C@@H]12`, the Potency result in assay [1] was “inactive”. The Potency in assay [6] was 20.9 µM (active); in assay [4], 16.6 µM (active).
Regarding `Cc1onc(-c2ccccc2)c1C(=O)N[C@@H]1C(=O)N2[C@@H](C(=O)O)C(C)(C)S[C@@H]12`, the Potency entry in assay [3], in assay [4] and in assay [5] was “inactive” in each case. Besides, the viability in assay [7] was 123%.
Consider `CC(Oc1ccc(O)cc1)(P(=O)(O)O)P(=O)(O)O`, for which the Potency entry in assay [1], in assay [6], in assay [2] and in assay [8] was “inactive” in each case. Also, in assay [7], the viability is 108%.
As to `O=C(C=CC=Cc1ccc2c(c1)OCO2)N1CCCCC1`, the Potency entry in assay [1], in assay [6], in assay [8], in assay [3] and in assay [5] was “inactive” each time.
In the case of `CC(=O)NC(CS)C(=O)O` (stereo unspecified), the Potency result in assay [1], in assay [8] and in assay [5] was “inactive” each time.
As to `C[C@@H](NCc1cc2ccccc2[nH]1)c1cccc2ccccc12`, the Potency result in assay [1], in assay [6], in assay [4] and in assay [5] was “inactive” in each case. Besides, the viability in assay [7] is 132%.
Turning to `C[C@@]12C[C@@]3(O)O[C@@H](O1)[C@]1(COC(=O)c4ccccc4)[C@@H]3C[C@@]12O[C@@H]1O[C@H](CO)[C@@H](O)[C@H](O)[C@@H]1O`, the Potency result in assay [1], in assay [6], in assay [2], in assay [3], in assay [4] and in assay [5] was “inactive” each time.
Regarding `CON=C(C(=O)N[C@@H]1C(=O)N2C(C(=O)O)=C(CSC(=O)c3ccco3)CS[C@H]12)c1csc(N)n1`, the Potency entry in assay [1], in assay [6], in assay [3] and in assay [5] was “inactive” in each case. The viability in assay [7] was 134%.
As to `O=c1[nH]c(=O)n([C@H]2C[C@@H](O)[C@@H](CO)O2)cc1F`, the Potency in assay [1] was 10.5 µM (active); in assay [6] it was 20.9 µM (active); in assay [3], 0.59 µM (active); in assay [4], 26.4 µM (active); in assay [5] it was 0.0296 µM (active).
Consider `CN(N=O)C(=O)N[C@H]1C(O)OC(CO)[C@@H](O)[C@H]1O` (stereo partly specified), for which the Potency entry in assay [1], in assay [2] and in assay [5] was “inactive” each time.
With `c1cc(CN2CCCNCCNCCCNCC2)ccc1CN1CCCNCCNCCCNCC1`, the Potency result in assay [6], in assay [2], in assay [8] and in assay [5] was “inactive” each time. Moreover, in assay [7], the viability was 136%.
For the molecule `O=c1[nH]c(=O)n([C@H]2C[C@@H](O)[C@@H](CO)O2)cc1C=CBr`, the Potency entry in assay [1], in assay [6], in assay [2] and in assay [8] was “inactive” each time. In assay [5], the Potency was 0.105 µM (active).
Regarding `C[C@H](CCC(=O)O)[C@H]1CC[C@H]2[C@@H]3[C@H](O)C[C@@H]4C[C@H](O)CC[C@]4(C)[C@@H]3CC[C@]12C`, the Potency result in assay [1], in assay [6], in assay [2], in assay [8] and in assay [5] was “inactive” each time. Moreover, the viability in assay [7] is 131%.
`CC(C)(C)c1nc2c3cc[nH]c(=O)c3c3cc(F)ccc3c2[nH]1`: the Potency was 6.62 µM (active) in assay [6], 1.66 µM (active) in assay [8], 0.332 µM (active) in assay [3] and 0.935 µM (active) in assay [7].
For the molecule `c1coc(CNc2ncnc3nc[nH]c23)c1`, the Potency result in assay [1] and in assay [6] was “inactive” throughout. Besides, the Potency in assay [2] is 11.8 µM (active); in assay [4], 2.09 µM (active).
Turning to `O=C(O)[C@H](CC(=O)N1C[C@@H]2CCCC[C@H]2C1)Cc1ccccc1`, the Potency result in assay [1] and in assay [5] was “inactive” each time.
Regarding `C[C@H](NC(=O)[C@@H](O)c1cc(F)cc(F)c1)C(=O)N[C@@H]1C(=O)N(C)c2ccccc2-c2ccccc21`, the Potency entry in assay [1], in assay [6], in assay [8] and in assay [5] was “inactive” throughout.
With `Oc1ccc([C@@H]2Oc3ccc(O)cc3[C@@H]3CCC[C@@H]32)cc1`, the Potency was 23.5 µM (active) in assay [6]; 23.5 µM (active) in assay [8]; 1.18 µM (active) in assay [3]; 14.8 µM (active) in assay [4]; 16.6 µM (active) in assay [5]; 10.5 µM (active) in assay [7]. Besides, the Potency result in assay [2] was “inactive”.
